Drawing on PubChem BioAssay (NCI), this text covers growth for 18 molecules.

Molecules are shown by their SMILES. About 83,000 compounds went through this panel and 20% of them were active in at least one assay; those are over-represented in the sample as a whole.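 Single-dose data. Exposure time 48 hours. Values below 10 considered active.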 Unmarked numbers belong to inactive results. The source made the active and inactive calls.

Holding throughout (test): NCI-60 one-dose screen, 48 h (100 = growth as untreated, 0 = no growth, -100 = all killed)
Assay [1] concerns NCI-H23 lung. Conditions: 10 µM unless noted.
For assay [2], the system named is NCI-H322M lung. Conditions: 10 µM unless noted.
Assay [3] has as its system HOP-62 NSCLC. The settings on record: 10 µM unless noted.
The test system of assay [4] is NCI-H460 lung. The settings on record: 10 µM unless noted.
Assay [5] has as its system NCI-H522 lung. The settings on record: 10 µM.
Assay [6] concerns 786-0 renal. Conditions: 10 µM unless noted.
Assay [7] relates to COLO 205 colon. Conditions: 10 µM unless noted.
For assay [8], the system named is A549/ATCC NSCLC. Conditions: 10 µM unless noted.
The subject of assay [9] is HOP-92 NSCLC. Conditions: 10 µM unless noted.

On to `CN1CCc2c(c3ccccc3c3ccccc23)C1`, for which the growth in assay [1] is 74.2%; in [2] it was 51.4%; in [3], 45.8%; in assay [4], 27.7%; in assay [5] it was 48.7%; in assay [6], 49.8%. Moreover, the growth in assay [7] was 22.2%.

On to `CN1CCN(c2nc(-c3ccncc3)nc3sc4c(c23)CCCCCC4)CC1`, for which the growth is 73% in [1]; 86.6% in [2]; 71% in assay [3]; 84.3% in [4]; 69% in assay [8]; 52.8% in assay [7].

For `COc1ccc(-c2cc(=O)oc3c4c(ccc23)OCN(Cc2ccc(F)cc2)C4)cc1`, the growth in assay [1] is 41.2%; in assay [2], 75.9%; in assay [3], 80%; in assay [4] it was 61.8%; in assay [8] it was 69.6%; in assay [6] it was 65.7%. The growth in [7] was 64.2%.

Take `O=C(N/N=C(\CS(=O)(=O)c1ccccc1)c1cc2cc(Br)ccc2oc1=O)c1ccccc1`: the growth in assay [1] was 101%; in [2], 104%; in assay [3], 114%; in [9] it was 111%; in assay [5], 94.9%; in assay [8] it was 95.3%. Moreover, the growth in assay [6] is 106%.

Turning to `N#Cc1ccc(C(F)(F)F)nc1N1CCC(C(=O)Nc2ccc(Cl)cc2)CC1`, the growth is 72% in assay [1]; 71.1% in [2]; 69% in [3]; 34.1% in [4]; 53.2% in assay [8]; 70.4% in [6]. The growth in [7] is 85.9%.

For `O=[N+]([O-])c1ccc2nc(N/N=C/c3ccc(O)cc3)sc2c1`, the growth was 73.3% in [1]; 58.8% in assay [2]; 68.7% in assay [3]; 48.5% in assay [4]; 30.7% in assay [8]; 50.9% in assay [6]. The growth in assay [7] was 89.9%.

In the case of `COc1cc(/C=C2\C(=O)Nc3ccccc32)cc(OC)c1O`, the growth in [1] was 66.4%; in [2], 96%; in [3], 64.4%; in [4], 40.1%; in assay [5], 8.78% (active); in assay [8] it was 67.9%. Besides, the growth was 83.2% in assay [6] and 112% in assay [7].

As to `Cc1ccc(S(=O)(=O)N2C/C(=C\c3cc(F)cc(F)c3)C(=O)/C(=C/c3cc(F)cc(F)c3)C2)cc1`, the growth is -21.6% (active) in assay [1]; 27% in [2]; -60% (active) in assay [3]; 5.73% (active) in assay [4]; 27.6% in assay [8]; -85.6% (active) in assay [6]. Also, the growth in assay [7] was 1.42% (active).

As to `COc1cc2cc(Oc3ccc(NC(=O)Nc4cccc(C(F)(F)F)c4)cc3)c(C)nc2cc1OCCN1CCCCC1`, the growth in assay [1] was -75.4% (active); in assay [2], -14.5% (active); in [3] it was -68.8% (active); in [9], 23.4%; in [8], -56.2% (active); in assay [6], -83.7% (active). Moreover, the growth in assay [7] was -74.9% (active).

Regarding `CC(C)OC1=C(Cl)C(=O)c2ccccc2C1=O`, the growth in assay [1] is 81.8%; in [2] it was 95%; in assay [3], 92.1%; in assay [9] it was 99.8%; in [8] it was 102%; in assay [6], 108%. In assay [7], the growth is 97.7%.

Turning to `COc1ccc(CSc2nc3cc(OC)c(OC)cc3c(=O)n2-c2ccc(Cl)cc2)cc1`, the growth in [1] is 102%; in assay [2], 105%; in assay [3] it was 104%; in [4] it was 103%; in [8], 103%; in [6], 103%. Moreover, the growth in [7] was 104%.

`COc1ccc(Nc2nc(NCCNc3ccnc4cc(Cl)ccc34)nc(N3CCOCC3)n2)cc1`: the growth in assay [1] was 82.3%; in assay [2], 74.5%; in assay [3], 92.2%; in assay [4], 37.2%; in assay [8], 70.9%; in assay [6] it was 57.2%. Also, in [7], the growth is -37.2% (active).

Take `COc1cc(/C=C/C(=O)CC(=O)/C=C/c2cc(Br)c(OC)c(OC)c2)cc(Br)c1OC`: the growth is 100% in assay [1]; 97.6% in assay [2]; 93.1% in assay [3]; 93.7% in assay [9]; 92.8% in [5]; 96.1% in assay [8]. The growth in [6] was 94.3%.

With `O=C1OCC2=C1C(c1ccc3c(c1)OCO3)CC(=O)N2c1cccc(Cl)c1` (centres undefined), the growth is 90.2% in assay [1]; 94.1% in assay [2]; 103% in assay [3]; 108% in assay [4]; 92.9% in [5]; 94.6% in assay [8]. For the same molecule, the figures for the growth in [6] and in assay [7] were 110% and 105%, respectively.

As for `CCN(CC)CCCNc1ccc(C)c2sc3ccccc3c(=O)c12`, the growth in assay [1] is 53.8%; in assay [2], 57.2%; in [3], 40.9%; in assay [9] it was 25.3%; in [5], 54.4%; in assay [8], 19.1%. The growth in assay [6] is 32.5%; in [7], -70.2% (active).

As to `Oc1ccccc1/C=N/Nc1nc2ccccc2s1`, the growth in assay [1] is 59.4%; in assay [2] it was 63.1%; in assay [3] it was 49.2%; in assay [4], 15.7%; in assay [8], 45%; in [6], 73.4%. Moreover, in assay [7], the growth was 38%.

On to `c1ccc(-c2nc(N3CCOCC3)c3c4c(sc3n2)CCCCCC4)nc1`, for which the growth was 62.1% in assay [1]; 73% in [2]; 70.3% in assay [3]; 33.6% in assay [4]; 28.9% in assay [8]; 87.1% in assay [6]. In addition, the growth in assay [7] is 68.5%.

As for `CC1SC(c2ccc(Cl)cc2)N(CCc2cccs2)C1=O` (centres undefined), the growth is -0.245% (active) in [1]; 21.7% in [2]; 15.2% in assay [3]; -24.4% (active) in [4]; -48.9% (active) in [5]; 1.08% (active) in assay [8]. In addition, the figures for the growth in assay [6] and in assay [7] were -49.4% (active) and -60.5% (active), respectively.
